Compound activity as filed in PubChem BioAssay.
Anthrax LF inh2 – blocks Bacillus anthracis lethal factor protease. P15917. multiplex microsphere protease cleavage assay, LF. inhibition, % at 10 µM. hit rate 0.12% among 360,000. AID 588501; note: plate controls were buffer without enzyme for full effect and enzyme alone for no effect
3CLpro inhibitor – SARS-CoV 3CLpro protease inhibition. P0C6X7. recombinant SARS-CoV 3CLpro, quenched FRET peptide cleavage. inhibition, % at 6 µM. hit rate 0.14% among 290,000; in the data active = inhibition above about 12%
Autofluor counter – flagged as autofluorescent in microsphere protease counterscreen; compound autofluorescence counterscreen, microsphere flow cytometry; active compounds read high; fluorescence intensity (test concentration not listed); hit rate 3.1% among 360,000; AID 624483; in the data active = fluorescence intensity above about 16000; inconclusive = no clear call, values can overlap the other calls
BoNT F protease – BoNT F light chain protease inhibition; Multiplex microsphere protease cleavage assay, flow cytometry; inhibition, % at 10 µM; hit rate 0.22% among 360,000; in the data active = inhibition above about 35%, passing the limit was not always enough; inconclusive = no clear call, values can overlap the other calls; note: plate controls were buffer without enzyme for full effect and enzyme alone for no effect
BoNT-A LC inh2 – inhibitors of Botulinum neurotoxin A light chain protease | multiplex microsphere protease substrate cleavage, flow cytometry | inhibition, % at 10 µM | hit rate 0.17% among 360,000; note: plate controls were buffer without enzyme for full effect and enzyme alone for no effect
Numbers without * were called inactive; ? = inconclusive; / = not tested or not shown. Shown are actives, neighbours in structure and some others; about 3.5% of the full set was active somewhere. Cut-off read from the data, not from the text of the source, unless noted: active = inhibition above about 30%; inconclusive = no clear call, values can overlap the other calls; inactive = below that.

SMILES	Anthrax LF inh2	3CLpro inhibitor	Autofluor counter	BoNT F protease	BoNT-A LC inh2
Cc1ccc(S(=O)(=O)/N=C(\N)Nc2nc(C)c3ccc(C)cc3n2)cc1	-2	-7	10869	0	0
COCCn1c(SCC(=O)NCCc2ccc(OC)c(OC)c2)nc2c([nH]c3ccccc32)c1=O	-1	3	2439	1	0
Nc1ccc2c(c1)oc1ccccc12	0	-6	22331*	1	1
CC(C)Oc1cccc(C(=O)O)c1	-6	5	18055*	8	?
CCN(CC(=O)Nc1ccc(NC(C)=O)cc1)CC(=O)Nc1cccc(Cl)c1	0	-1	3099	8	2
Cn1nc(C(F)(F)F)c(C(=O)Nc2cccc(Cl)c2)c1Cl	-1	7	25124*	-9	-3
CCCCn1c(O)c(C(CC)=Nc2ccc(C(=O)O)cc2)c(=O)[nH]c1=O	-9	4	8172	-8	0
CCCCn1c(N)c(N(CCOC)C(=O)c2ccc(N3C(=O)CCC3=O)cc2)c(=O)[nH]c1=O	-4	/	?	-6	-1
c1ccc(-n2ncc3c(NCc4ccccn4)ncnc32)cc1	0	-6	24065*	-2	-1
COC(=O)[C@H](Cc1ccccc1)NC(=O)N1CCN(Cc2ccccc2)CC1	1	-2	23718*	-2	0
O=C(CN1CCCC1)N1c2ccccc2C=Cc2ccccc21	0	2	4202	-2	0
CCc1nnc(NC(=O)C2CCCN(c3nc(C)cc(C)n3)C2)s1 (configuration not stated)	-1	0	18689*	-1	2
Cc1cc(C)n(Cc2ccc(NC(=O)c3c([N+](=O)[O-])c(C)nn3C)cc2)n1	-2	2	21819*	4	4
O=C(Nc1ccc(NS(=O)(=O)c2ccccc2)cc1)c1cccnc1	1	3	2484	0	0
O=C(CSc1nc2ccccc2n1CC(=O)N1CCCC1)Nc1nccs1	-1	-1	23314*	-2	-1
C=CCn1c(N)c(C(=O)NCCC2=CCCCC2)sc1=S	-5	3	16404*	-4	-1
CC(C)(C)NC(=O)C(c1ccco1)N(Cc1ccc2c(c1)OCO2)C(=O)c1snc(C(N)=O)c1N (configuration not stated)	-2	1	3574	6	2
COc1ccc(-c2csc(NC(=O)c3cccc(S(=O)(=O)N4CCN(C)CC4)c3)n2)cc1	-5	-4	8679	-2	0
Cn1cnnc1SC1CCCCC1NS(=O)(=O)c1ccc(Cl)cc1 (configuration not stated)	2	-3	10149	-2	0
C=CCN=C(NC#N)SCc1ccccc1	0	1	2407	-4	0
Cn1c(=O)c2c(nc(CN3CCC(Cc4ccccc4)CC3)n2CCN2CCOCC2)n(C)c1=O	-3	3	27251*	-3	-2
O=C(c1ccc(Cl)cc1)C12CN3CN(CN(C3)C1)C2	-2	-1	2998	-4	0
CCOC(=O)C1CCN(Cc2cnc(Oc3ccc(OC)cc3)s2)CC1	-2	2	24024*	-5	-4
Cc1cc(NC(=O)CSc2nnc(-c3cccnc3)n2C)no1	0	2	21792*	6	?
CCCC(=O)NC(=S)Nc1ccccc1F	-1	4	5343	-31	-1
SMILES	Anthrax LF inh2	3CLpro inhibitor	Autofluor counter	BoNT F protease	BoNT-A LC inh2
CC1=CC(C)(C)N=C(NC#N)N1	-1	3	19967*	2	1
Cc1ccc(C(=O)NC(=S)/C=C2\N(C)c3ccccc3C2(C)C)cc1	19	6	3476	-7	42*
Cc1cc(C(F)(F)F)c(C#N)c(SCC(=O)Nc2nc3ccccc3s2)n1	4	2	4300	3	6
Cn1cnnc1SC1CCCCC1NS(=O)(=O)c1ccccc1 (configuration not stated)	-3	5	23278*	-6	-3
Cc1ccccc1NC(=O)CCN1C(=O)c2ccccc2C1=O	-8	-4	3797	17	-2
Cc1cc(N(CN2CCCC2=O)C(=O)c2ccc(F)cc2)no1	-2	-5	20214*	0	0
COCCNC(=O)Cn1cc(C(=S)N2CCOCC2)c2ccccc21	0	-1	4342	2	0
Cc1ccc(N(C)C(=O)N2CCN(S(=O)(=O)c3ccc(C)c(C)c3)CC2)cc1	-1	4	24506*	-9	-6
CC(C)(C)NC(=O)CSc1nsc(SCC(=O)NC(C)(C)C)c1C#N	-3	1	17119*	0	-2
O=c1[nH]c(SCC2CCCCO2)nc2ccccc12 (configuration not stated)	0	2	21391*	0	?
COc1cccc(-c2nnc(SCc3cccnc3)o2)c1	-2	-3	17724*	-7	-3
CCOC(=O)c1sc(N)c(C(=O)OCC)c1COC(=O)C1CC(=O)N(Cc2ccco2)C1 (configuration not stated)	-1	-8	?	3	0
O=C1C(c2ccc(F)cc2)N(Cc2ccc3c(c2)OCO3)C(=O)CN1C1CCCC1 (configuration not stated)	-1	-1	25677*	-14	-10
Fc1ccc(CNc2ncnc3c2cnn3-c2ccccc2)cc1	2	-2	4065	?	0
COCC(O)Cn1ccnc1[N+](=O)[O-] (configuration not stated)	-4	/	3478	5	0
CCCc1nc2cc(CC(=O)OC)ccc2o1	0	2	24068*	-2	-3
C#CCOC(=O)/C(=C/c1ccc(F)cc1)NC(C)=O	1	6	2507	-3	0
N#CCSc1n[nH]c2nc3c(c(=O)n12)C1(CCCCC1)Cc1ccccc1-3	-3	8	5625	1	1
CCCCNC(=O)c1sc2nc(C)cc(COC)c2c1-n1cccc1	-6	5	16799*	-5	-2
COC(=O)[C@H]1C[C@H](OC(=O)NCc2ccc(OC)c(OC)c2)[C@@]2(O)CN(S(=O)(=O)c3ccc(C)cc3)CC2[C@H]1C(=O)OC (some centres not stated)	-2	/	3782	-2	0
CCOC(=O)C(Sc1nnc2c3ccccc3n(CC)c2n1)C(=O)OCC	0	0	16233*	0	0
Cc1cc(Nc2ccccc2C(=O)O)n(-c2cccc(Cl)c2)n1	1	-4	5200	-1	0
CC(C)N(Cc1ccccc1)C(=S)NC(=O)C1(C)CC1(Cl)Cl (configuration not stated)	-1	6	4295	-8	-2
O=C1OCCN1N=Cc1ccco1	-6	/	3550	-23	1
C/C(=N\O)c1cc(Cl)cc(Cl)c1O	34*	-1	4650	?	2
O=C(OCC(=O)N1CCc2ccccc21)c1ccc[nH]c1=O	2	4	3943	-2	0
O=C(Nc1ccncc1)C1(c2ccccc2)CCCC1	-2	3	4145	2	0
COc1ccccc1N1CCN(C(=O)CCn2c(=O)[nH]c3ccccc3c2=O)CC1	-1	1	22600*	-2	?
O=C(Nc1nc2ccc(S(=O)(=O)N3CCCCC3)cc2s1)c1ccncc1	-1	-3	3655	-7	1
